IMPase Li cell = qHTS Assay for Identifying the Cell-Membrane Permeable IMPase Inhibitors: Potentiation with Lithium; CHO-M1 cells, IP1 TR-FRET (IP-One), carbachol + lithium; Potency, µM (top dose mostly 59.4 µM), most hits filed as inhibitors; hit rate 0.35% among 210,000; AID 1457, 2008;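 further: IP1 builds up when IMPase is blocked and the TR-FRET signal falls; nearly all actives have a fitted effect of over 50% in size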
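CHO-M1, 2000 cells/well, 16–30 h culture; cpd + low Li+, 30 min 37C; lysis with d2-IP1/Eu-anti-IP1 Ab, 10 min RT; TR-FRET 665/620 ratio and 620 channel; AC50 via Hill.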
HTT cytoprotect = qHTS Multiplex Assay to Identify Dual Action Probes in a Cell Model of Huntington: Cytoprotection (ATP) | PC12 HTT-Q103 induced, cytoprotection, ATP luminescence, 40 h | Potency, µM (titrated, usually from 56.4 µM), actives largely listed as activators | hit rate 0.14% among 230,000 | AID 1471, 2008; further: nearly all actives have a fitted effect of over 45% in size
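PC12 cells stably carrying ecdysone-inducible Htt exon 1 (Q103)–GFP were induced with 100 nM tebufenozide (final) alongside library compounds in a dose series. Cytoprotection was scored as retained ATP by ATPlite luminescence.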
HttQ103 aggreg = qHTS Multiplex Assay to Identify Dual Action Probes in a Cell Model of Huntington: Aggregate Formation (GFP) | hit rate 1.1% among 220,000 | Potency, µM (highest dose often 46.1 µM), hits mostly inhibitors | PC12 HttQ103-GFP aggregates, Acumen cytometry, 40 h | AID 1688, 2009; further: nearly all actives have a fitted effect of over 60% in size
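Read-out: GFP aggregate count by laser scanning cytometer (488 nm excitation, 500-530 nm emission, 1–25 µm objects >6 SD above background). Cells: PC12, inducible HTTex1-Q103-GFP, 100 nM tebufenozide; compounds titrated.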
ALDH1A1 block = qHTS Assay for Inhibitors of Aldehyde Dehydrogenase 1 (ALDH1A1) | Aldehyde dehydrogenase 1A1 (Homo sapiens), P00352 | Purified ALDH1A1, NADH fluorescence, propionaldehyde substrate | Potency, µM (series often up to 75.3 µM), usual class: inhibitors | hit rate 7.3% among 220,000 | AID 1030, 2008; active means well fitted inhibition curve with a large enough effect, not every such curve was filed as active; inconclusive means small, poorly fitted or top-dose-only effect, or another doubt; inactive means no such curve, though single readings can be large or run the other way
HPGD inh = qHTS Assay for Inhibitors of HPGD (15-Hydroxyprostaglandin Dehydrogenase); 15-hydroxyprostaglandin dehydrogenase [NAD(+)] (Homo sapiens), P15428; purified HPGD, NADH fluorescence kinetic, PGE2 substrate; Potency, µM, most hits filed as inhibitors; hit rate 4.3% among 150,000; AID 894, 2007; active means well fitted inhibition curve with a large enough effect, not every such curve was filed as active; inconclusive means small, poorly fitted or top-dose-only effect, or another doubt; inactive means no such curve, though single readings can be large or run the other way
Target sequence (P15428 whole entry, looked up): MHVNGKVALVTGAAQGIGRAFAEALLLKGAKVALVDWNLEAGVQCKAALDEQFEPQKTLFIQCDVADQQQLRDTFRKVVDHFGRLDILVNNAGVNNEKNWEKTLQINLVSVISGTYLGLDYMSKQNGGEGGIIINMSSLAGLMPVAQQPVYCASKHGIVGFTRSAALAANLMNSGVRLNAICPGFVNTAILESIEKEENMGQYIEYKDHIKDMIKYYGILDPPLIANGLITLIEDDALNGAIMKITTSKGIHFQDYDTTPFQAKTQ
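20 nM HPGD preincubated 15 min at room temperature with compound in 50 mM Tris-HCl pH 8, 0.01% Tween 20. Started with 1 mM NAD+ and 30 uM prostaglandin E2; NADH fluorescence (360/450 nm) read 5 times over 30-s intervals, last minus first.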
IMPase inh = qHTS Assay for Identifying the Cell-Membrane Permeable IMPase Inhibitors; Inositol monophosphatase 1 (Rattus norvegicus), P97697; CHO-M1 cells, IP1 accumulation, HTRF TR-FRET ratio; inhibition (IP1 accumulation), % at 46.1 µM; 120,000 tested, under 10 active; active means well fitted curve in the direction sought with a large enough effect in the signal ratio, not every such curve was filed as active; inconclusive means small, poorly fitted or top-dose-only effect, or a change in a side signal; inactive means no such curve, though single readings can be large or run the other way; the % refers to the signal ratio;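 further: cells stimulated with carbachol in lithium chloride buffer; higher means more IMPase inhibition seen as more IP1 and lower FRET ratio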
Target sequence (P97697 whole entry, looked up): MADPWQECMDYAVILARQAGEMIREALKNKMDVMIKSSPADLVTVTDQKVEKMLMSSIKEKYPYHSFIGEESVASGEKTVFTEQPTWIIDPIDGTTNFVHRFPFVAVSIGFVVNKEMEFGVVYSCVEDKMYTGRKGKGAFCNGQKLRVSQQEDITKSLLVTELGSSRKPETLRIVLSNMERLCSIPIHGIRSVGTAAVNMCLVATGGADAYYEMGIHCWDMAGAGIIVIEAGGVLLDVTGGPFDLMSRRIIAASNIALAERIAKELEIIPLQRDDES
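Carbachol-driven Gq signalling in CHO-M1 cells (2000/well) generates IP1. Compounds that block IMPase raise IP1 and so reduce the FRET signal from Eu-anti-IP1 and d2-IP1 after a 10 min room-temperature lysis.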
Large screens that a line does not name were inactive. An excerpt weighted towards active compounds, which were near 9.4% of everything screened. Unless noted, the call rests on the fitted dose curve; in most records, active means well fitted curve in the direction sought with a large enough effect; inconclusive means small, poorly fitted or top-dose-only effect, or another doubt; inactive means no such curve, though single readings can be large; an effect the other way counts as inactive or inconclusive.

CC1=C(C(=O)Nc2ccc([N+](=O)[O-])cc2)C(c2cccc(C(F)(F)F)c2)NC(=S)N1c1ccccc1 (stereo not drawn)	HttQ103 aggreg inconclusive, ALDH1A1 block 14µM
CC(=O)/C(=N\Nc1ccccc1)Sc1cccc2cccnc12	none (no result: IMPase inh)
CCOCCCNc1ncnc2c1[nH]c1ccccc12	HttQ103 aggreg 10µM, ALDH1A1 block inconclusive, HPGD inh inconclusive
CCCCN(C)Cc1c(C(=O)N2CCc3ccccc3C2)nc2ccc(Cl)cn12	ALDH1A1 block inconclusive (no result: HPGD inh, IMPase inh)
CCCCCCCc1cc2c(cn1)=C(OC)C(C)(OC(C)=O)C(=O)C=2Cl (stereo not drawn)	none (no result: HttQ103 aggreg, IMPase inh)
c1ccc(CCNc2ncnc3scc(C4COc5ccccc5O4)c23)cc1 (stereo not drawn)	ALDH1A1 block 0.056µM
O=C(COC(=O)c1ccc(Br)o1)Nc1nc2c(F)c(F)c(F)cc2s1	ALDH1A1 block 22µM (no result: IMPase Li cell, HPGD inh, IMPase inh)
CC(=O)NCc1ccc(C(=O)CCl)cc1	ALDH1A1 block 0.35µM (no result: HPGD inh, IMPase inh)
O=C(NNC(=S)Nc1ccc(Cl)cc1)c1ccccc1OC(F)F	HttQ103 aggreg 13µM, ALDH1A1 block 20µM (no result: HTT cytoprotect, IMPase inh)
C=CCNC(=S)NN=C1CCCCCCC1	ALDH1A1 block 0.89µM (no result: HPGD inh, IMPase inh)
Cc1sc(NC(=O)CCC(=O)O)c(C(N)=O)c1-c1ccccc1	ALDH1A1 block 12.6µM, HPGD inh 14.1µM (no result: HTT cytoprotect, IMPase inh)
CS(=O)(=O)Nc1c(O)ccc2c1CCC[C@H]2C1=NCCN1	none (no result: HttQ103 aggreg)
Cc1ccc(CNC(=O)CCCCn2c(=O)c3ccccc3n(Cc3ccc(Cl)cc3)c2=O)cc1	none (no result: IMPase Li cell, HTT cytoprotect, HttQ103 aggreg, ALDH1A1 block, HPGD inh)
CCN(CC)c1ccc(/C=C(\C#N)c2ccccn2)cc1	HttQ103 aggreg inconclusive, ALDH1A1 block inconclusive (no result: IMPase inh)
CCc1cccc(CC)c1NC(=S)NCCc1c(C)[nH]c2ccccc12	HttQ103 aggreg inconclusive (no result: HTT cytoprotect, IMPase inh)
COc1cc(-c2nnc(SCC(=O)N3CCCc4ccccc43)o2)cc(OC)c1OC	none (no result: IMPase Li cell, HTT cytoprotect, HttQ103 aggreg, ALDH1A1 block, HPGD inh)
COc1ccccc1NC(=S)NNC(=S)Nc1ccc(OC(F)F)cc1	ALDH1A1 block 7.1µM
Cc1cc(C(=O)Nc2nc3c(s2)CCCC3)no1	ALDH1A1 block 11.2µM
Cc1ccc(-c2ccc(/C=N/N=C3/NC(=O)C(CC(=O)O)S3)o2)c([N+](=O)[O-])c1 (stereo not drawn)	HPGD inh 17.8µM
COC(=O)CCN(C1CCCCC1)S(=O)(=O)c1ccc(S(=O)(=O)N2CCCCC2)cc1	ALDH1A1 block 1.8µM
COc1ncnc2c1oc1nc(CC(C)C)c3c(c12)CCCC3	ALDH1A1 block 14.1µM
CCOc1cc(CNC2CCCC2)c(Cl)cc1OCC(=O)Nc1ccccc1	none (no result: HPGD inh, IMPase inh)
COc1ccc(NC(=O)c2ccc(C#N)cc2)cc1NS(=O)(=O)c1ccc(F)cc1	HTT cytoprotect 1µM (no result: IMPase inh)
CC(=O)c1ccc(NC(=O)c2ccc(S(=O)(=O)N3CCCC3)cc2)cc1	ALDH1A1 block inconclusive
O=C(Nc1ccccc1N1CCCC1)c1cccc(-c2cc3ccccc3oc2=O)c1	none (no result: IMPase inh)
O=C(CN1CCc2ccccc2C1)N1CCN(S(=O)(=O)c2ccccc2)CC1	ALDH1A1 block inconclusive
CC(C)Cn1c(N)c(C(=O)COC(=O)C2=COCCO2)c(=O)n(C)c1=O	none
CCCNC(=O)OC[C@@H]1O[C@H](CCO/N=C(\C)CCN2CCc3nc(-c4ccccc4)c(-c4ccccc4)cc3C2)C=C[C@@H]1Oc1ccc(OC)cc1	none (no result: IMPase Li cell, HttQ103 aggreg, HPGD inh, IMPase inh)
COc1ccc(Br)cc1-c1noc(-c2ccccc2F)n1	HttQ103 aggreg 4µM
Cc1nc(C)c(C(=O)N/N=C/c2cc(Br)ccc2O)s1	HttQ103 aggreg 1.3µM (no result: IMPase Li cell, ALDH1A1 block, HPGD inh, IMPase inh)
O=C(CCN1CCCCC1)c1ccc2c(c1)OCO2	ALDH1A1 block inconclusive, HPGD inh inconclusive
NCCc1nc(-c2nc(C(=O)O)cs2)cs1	none (no result: HttQ103 aggreg, IMPase inh)
